Measured values as given in PubChem BioAssay (NCI).
The panel holds about 83,000 compounds, 20% with a hit somewhere; the sample as a whole holds those more often.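 A percent growth of 40 corresponds to 60% growth inhibition; 0 means no net growth; -100 means all cells died. Active threshold: below 10.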 Activity calls are given as the source filed them.

How the values were obtained:
Assay in all cases: NCI-60 one-dose screen, 48 h (100 = growth as untreated, 0 = no growth, -100 = all killed)
Details in all cases: 10 µM
NCI-H23 lung = tested on: NCI-H23 lung
NCI-H226 lung = tested on: NCI-H226 lung
HOP-62 NSCLC = tested on: HOP-62 NSCLC
NCI-H460 lung = tested on: NCI-H460 lung
HOP-92 NSCLC = tested on: HOP-92 NSCLC
NCI-H522 lung = tested on: NCI-H522 lung
A549/ATCC NSCLC = tested on: A549/ATCC NSCLC
786-0 renal = tested on: 786-0 renal
COLO 205 colon = tested on: COLO 205 colon
DU-145 prostate = tested on: DU-145 prostate
K-562 leukemia = tested on: K-562 leukemia
MALME-3M melanoma = tested on: MALME-3M melanoma
MDA-MB-231 breast = tested on: MDA-MB-231 breast
RXF 393 renal = tested on: RXF 393 renal
SF-268 CNS = tested on: SF-268 CNS
SF-295 CNS = tested on: SF-295 CNS
SF-539 CNS = tested on: SF-539 CNS
UACC-257 melanoma = tested on: UACC-257 melanoma
M14 melanoma = tested on: M14 melanoma

| SMILES | growth (NCI-H23 lung) | growth (NCI-H226 lung) | growth (HOP-62 NSCLC) | growth (NCI-H460 lung) | growth (HOP-92 NSCLC) | growth (NCI-H522 lung) | growth (A549/ATCC NSCLC) | growth (786-0 renal) | growth (COLO 205 colon) | growth (DU-145 prostate) | growth (K-562 leukemia) | growth (MALME-3M melanoma) | growth (MDA-MB-231 breast) | growth (RXF 393 renal) | growth (SF-268 CNS) | growth (SF-295 CNS) | growth (SF-539 CNS) | growth (UACC-257 melanoma) | growth (M14 melanoma) |
| --- | --- | --- | --- | --- | --- | --- | --- | --- | --- | --- | --- | --- | --- | --- | --- | --- | --- | --- | --- |
| Nc1ncnc2c1ncn2C1(CO)OCC(O)C(O)C1O (stereo unspecified) | 96.8% (inactive) | 107% (inactive) | 91.4% (inactive) | 107% (inactive) | 113% (inactive) | 82.4% (inactive) | 96.7% (inactive) | 101% (inactive) | 113% (inactive) | 104% (inactive) | 110% (inactive) | 98.6% (inactive) | 109% (inactive) | 110% (inactive) | 95.3% (inactive) | 101% (inactive) | 96.5% (inactive) | 101% (inactive) | 97% (inactive) |
| CN(C)CCOc1cccc(-c2nc3sccn3c2-c2ccnc(S(C)(=O)=O)n2)c1 | 100% (inactive) | 92.3% (inactive) | 79% (inactive) | 94.9% (inactive) | 53.7% (inactive) | 103% (inactive) | 97.9% (inactive) | 95.9% (inactive) | 106% (inactive) | 93% (inactive) | 101% (inactive) | 101% (inactive) | 80.2% (inactive) | 104% (inactive) | 101% (inactive) | 100% (inactive) | 86.6% (inactive) | 106% (inactive) | 105% (inactive) |
| CC[C@@H](C(=O)[C@@H](C)[C@@H](O)[C@H](C)[C@@H]1O[C@@H]([C@@H](CC)C(=O)N(CC)CC)CC[C@@H]1C)C1O[C@]2(C=CC(=O)[C@]3(CC[C@@](C)([C@H]4CC[C@](O)(CC)[C@H](C)O4)O3)O2)[C@H](C)C[C@@H]1C (stereo partly specified) | 20% (inactive) | 13.4% (inactive) | 31.7% (inactive) | 18.5% (inactive) | -17.2% (active) | 8.58% (active) | 28.3% (inactive) | 34.6% (inactive) | 12.2% (inactive) | 68.5% (inactive) | 19.3% (inactive) | -27.3% (active) | 25.8% (inactive) | 28.2% (inactive) | 46.4% (inactive) | 4.86% (active) | 44.8% (inactive) | 19.8% (inactive) | 13.6% (inactive) |
| CC[C@@H](C(=O)[C@H](C)[C@H](O)[C@@H](C)[C@H]1O[C@H]([C@@H](CC)C(=O)N(CC)CC)CC[C@H]1C)C1O[C@]2(C=C[C@@H](O)[C@]3(CC[C@@](C)([C@H]4CC[C@](O)(CC)[C@H](C)O4)O3)O2)[C@H](C)C[C@@H]1C (stereo partly specified) | 18.6% (inactive) | 7.49% (active) | 16.7% (inactive) | 12.5% (inactive) | -26.2% (active) | 5.16% (active) | 20.9% (inactive) | 33.5% (inactive) | -20.2% (active) | 55.1% (inactive) | 16.2% (inactive) | -20.1% (active) | 15.9% (inactive) | 14% (inactive) | 42.1% (inactive) | -6.82% (active) | 38.2% (inactive) | 12.4% (inactive) | 11.7% (inactive) |
| COc1cc2c(cc1NC(=O)C(F)(F)F)-c1ccc(NC(=O)C(F)(F)F)cc1C2 | 86.9% (inactive) | 47.9% (inactive) | 45.4% (inactive) | 97.8% (inactive) | 90.3% (inactive) | 99.2% (inactive) | 92.2% (inactive) | 98.6% (inactive) | 112% (inactive) | 93.4% (inactive) | 100% (inactive) | 83.7% (inactive) | 91.1% (inactive) | 35.7% (inactive) | 90.1% (inactive) | 83.4% (inactive) | 80.6% (inactive) | 109% (inactive) | 113% (inactive) |
| CC(=O)Oc1cc(OC(C)=O)c2ccccc2c1OC(C)=O | 70.8% (inactive) | 88.4% (inactive) | 90% (inactive) | 86.6% (inactive) | 107% (inactive) | 68.2% (inactive) | 82.5% (inactive) | 103% (inactive) | 92.9% (inactive) | 67% (inactive) | 70.5% (inactive) | 67.3% (inactive) | 67.7% (inactive) | 93.1% (inactive) | 87.9% (inactive) | 103% (inactive) | 100% (inactive) | 81.4% (inactive) | 84.1% (inactive) |
| Cc1ccc(N=Nc2ccccc2)cc1 | 95.1% (inactive) | 108% (inactive) | 90.5% (inactive) | 105% (inactive) | 90.9% (inactive) | 84.2% (inactive) | 87.8% (inactive) | 89.6% (inactive) | 106% (inactive) | 111% (inactive) | 112% (inactive) | 98.4% (inactive) | 109% (inactive) | 106% (inactive) | 99.8% (inactive) | 90.3% (inactive) | 100% (inactive) | 88% (inactive) | 90.9% (inactive) |
| CS(=O)(=O)c1nccc(-c2c(-c3cccc(OCCN4CCOCC4)c3)nc3sccn23)n1 | 90.3% (inactive) | 83.9% (inactive) | 76.9% (inactive) | 101% (inactive) | 27.9% (inactive) | -63.3% (active) | 94.5% (inactive) | 90.6% (inactive) | 97.9% (inactive) | 91.9% (inactive) | 91.5% (inactive) | 105% (inactive) | 67.9% (inactive) | 89.2% (inactive) | 107% (inactive) | 104% (inactive) | 81.3% (inactive) | 110% (inactive) | 113% (inactive) |
| Clc1ccc(/C=C2\CCCC3C2=Nc2ccccc2NC3c2ccc(Cl)cc2)cc1 (stereo unspecified) | 83.3% (inactive) | 100% (inactive) | 122% (inactive) | 94.3% (inactive) | 60.6% (inactive) | 20% (inactive) | 78.5% (inactive) | 114% (inactive) | 68.2% (inactive) | 89.2% (inactive) | 47.2% (inactive) | 89.7% (inactive) | 97.6% (inactive) | 65.3% (inactive) | 80% (inactive) | 83.3% (inactive) | 92.3% (inactive) | 79.9% (inactive) | 29.1% (inactive) |
| N#Cc1ccc(C(=O)CSc2nccc(Nc3ccc(C(=O)O)cc3)n2)cc1 | 100% (inactive) | 101% (inactive) | 108% (inactive) | 104% (inactive) | 104% (inactive) | 94.4% (inactive) | 102% (inactive) | 104% (inactive) | 110% (inactive) | 110% (inactive) | 106% (inactive) | 106% (inactive) | 107% (inactive) | 97.4% (inactive) | 102% (inactive) | 97.4% (inactive) | 97.9% (inactive) | 110% (inactive) | 110% (inactive) |
| C/C=C/C1=CN2C(=O)c3cc(OC4OC(C)C(NC)C(C)(O)C4O)c(C)c(O)c3N=C[C@@H]2C1 (stereo partly specified) | -43.7% (active) | 3.31% (active) | -7% (active) | -13.8% (active) | -17.8% (active) | -28.5% (active) | 5.24% (active) | -25% (active) | -49.2% (active) | -12.7% (active) | 4.18% (active) | -51.9% (active) | -10.1% (active) | -40.5% (active) | -35.5% (active) | -25% (active) | -46.1% (active) | -6.48% (active) | -63.2% (active) |
| COc1cccc(CNc2cccc3cn[nH]c23)c1O | 94.9% (inactive) | 87.6% (inactive) | 95.3% (inactive) | 111% (inactive) | 72.3% (inactive) | 86.3% (inactive) | 90.6% (inactive) | 105% (inactive) | 110% (inactive) | 100% (inactive) | 126% (inactive) | 88.3% (inactive) | 72.8% (inactive) | 113% (inactive) | 106% (inactive) | 108% (inactive) | 94.7% (inactive) | 99% (inactive) | 98.7% (inactive) |
| Cc1c[nH]c(=O)n(Cc2nnc(CCC(=O)c3nc4ccccc4[nH]3)o2)c1=O | 36.9% (inactive) | 31.7% (inactive) | 17.7% (inactive) | 9.27% (active) | 53.2% (inactive) | 12.7% (inactive) | 21.1% (inactive) | 28.7% (inactive) | -32.7% (active) | -35.3% (active) | 10.4% (inactive) | 47.8% (inactive) | 26.1% (inactive) | -7.83% (active) | 36.6% (inactive) | 21.5% (inactive) | -15.2% (active) | 81.4% (inactive) | -16.7% (active) |
| CCN(CC)CCOc1cccc2c1C(=O)c1cccc(OCCN(CC)CC)c1C2=O | 42.2% (inactive) | 36.6% (inactive) | 37% (inactive) | 13.9% (inactive) | 36.5% (inactive) | 42.8% (inactive) | 17.5% (inactive) | 38.6% (inactive) | 6.57% (active) | 27.1% (inactive) | 27.9% (inactive) | 52% (inactive) | 42.4% (inactive) | 42.4% (inactive) | 40.8% (inactive) | 32.5% (inactive) | 37.3% (inactive) | 70.7% (inactive) | 35.4% (inactive) |
